Screening data (PubChem)
Shown are actives, neighbours in structure and some others; about 11% of the full set was active somewhere.
Gal4-VP16 FLuc – inhibits Gal4-VP16 luciferase reporter, ROR gamma counter-screen. AID 2546. Potency, µM (titrated, usually from 53.6 µM), without a hit: at the top dose activity, negative = inhibition, actives largely listed as inhibitors. 310,000 compounds, 3.5% hits. Drosophila S2 Gal4-VP16 UAS-luciferase, luminescence, 20 h;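 further: Gal4-VP16 expression switched on by copper sulfate through the metallothionein promoter; potency means the concentration at half of the fitted maximal effect; on the % scale 0 is the no-effect control and ±100 the full control effect; nearly all actives have a fitted effect of over 50% in size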
RORg inh – blocks mouse ROR gamma transcriptional activity. Drosophila S2 Gal4-RORgamma UAS-luciferase reporter, 20 h. Potency, µM (titrated, usually from 53.6 µM), inactives show top-dose activity change, negative = inhibition, actives largely listed as inhibitors. P51450. 310,000 compounds, 5.4% hits; further: potency means the concentration at half of the fitted maximal effect; on the % scale 0 is the no-effect control and ±100 the full control effect; nearly all actives have a fitted effect of over 60% in size
Target sequence (P51450 whole entry, looked up, the tested form may be a part): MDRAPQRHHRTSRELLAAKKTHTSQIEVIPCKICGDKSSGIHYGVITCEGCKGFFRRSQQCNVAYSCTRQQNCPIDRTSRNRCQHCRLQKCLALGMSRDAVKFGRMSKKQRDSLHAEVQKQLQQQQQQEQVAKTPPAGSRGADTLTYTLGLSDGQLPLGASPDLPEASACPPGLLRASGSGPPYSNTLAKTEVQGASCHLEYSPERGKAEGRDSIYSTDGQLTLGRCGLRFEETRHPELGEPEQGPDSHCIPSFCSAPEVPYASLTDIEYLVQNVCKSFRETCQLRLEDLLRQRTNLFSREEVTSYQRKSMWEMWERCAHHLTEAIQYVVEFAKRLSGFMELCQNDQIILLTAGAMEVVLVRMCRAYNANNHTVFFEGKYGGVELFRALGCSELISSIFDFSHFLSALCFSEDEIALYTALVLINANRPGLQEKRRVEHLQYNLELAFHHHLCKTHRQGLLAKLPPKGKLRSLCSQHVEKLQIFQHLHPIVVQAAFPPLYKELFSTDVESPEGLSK
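Drosophila Schneider cells stably carrying a metallothionein-driven Gal4 DBD–ROR gamma fusion and a UAS-Photinus luciferase reporter were exposed to compound for 1 hr, then induced with copper sulfate (700 uM final) for 20 hr at ambient temperature before luminescence reading.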
SW480 rereplic – induces DNA re-replication in SW480 colon adenocarcinoma cells; Potency, µM (highest dose often 46.1 µM), for inactives: top-dose re-replication activation, hits mostly activators; SW480 DNA re-replication, Hoechst DNA content imaging, 48 h; 340,000 compounds, 1.8% hits; further: potency means the concentration at half of the fitted maximal effect; % of control where 0% means no effect; nearly all actives have a fitted effect of over 55% in size
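First, 250 cells per well were seeded. Next, compound or vehicle (23 nL) was pinned in, plates sat 48 hr at 37 C. Finally Hoechst was added for 40 min before fluorescence scanning.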
IL-1B inflam inh – inhibitors of inflammasome signaling (IL-1 beta secretion); THP-1 LPS/ATP IL-1B secretion, AlphaLISA, 16 h; active compounds read low; AID 743279; 360,000 compounds, 4.7% hits; activity change, % at 57.5 µM; in the data active means activity change below about -50%; inconclusive means mostly about -30% to -49%; further: on the % scale 0 is the no-effect control and ±100 the full control effect
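Secreted IL-1B measured by AlphaLISA bead assay after 16 h compound exposure of THP-1 cells; compounds (final up to 57.5 uM) added 1 h before LPS (250 ng/mL) and ATP (1.25 mM) stimulation; lower signal means less secretion.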
MCF10A rereplic – induces DNA re-replication in MCF 10a normal breast cells. MCF 10A DNA re-replication, Hoechst nuclear intensity, 48 h. Potency, µM (highest dose often 46.1 µM), without a hit: at the top dose activity, positive = re-replication, most hits filed as activators. 350,000 compounds, 2.9% hits; further: potency means the concentration at half of the fitted maximal effect; % of control where 0% means no effect; nearly all actives have a fitted effect of over 50% in size
An asterisk follows results filed as active; ? = inconclusive; nt = no result given; ! = a repeat was not active; [ ] = another dose, or the depositor's remark. Unless noted, the call rests on the fitted dose curve; in most records, active means well fitted curve in the direction sought with a large enough effect; inconclusive means small, poorly fitted or top-dose-only effect, or another doubt; inactive means no such curve, though single readings can be large; an effect the other way counts as inactive or inconclusive.

SMILES	Gal4-VP16 FLuc	RORg inh	SW480 rereplic	IL-1B inflam inh	MCF10A rereplic
CN(CC(=O)Nc1ccccc1Cl)C(=O)C1CSC2(C)CCC(=O)N12 (stereo not given)	nt	nt	-2%	11	12%
CC1=C(/C=C/C(C)=C\C=C\C(C)=C\C(=O)O)C(C)(C)CCC1	5%	?	nt	nt	nt
COC(C[C@H]1O[C@H]1C(=O)[C@@H](C)OCc1ccccc1)OC	nt	nt	1%	-13	?
CCOc1ccc(NC(=O)c2ccco2)c([N+](=O)[O-])c1	-3%	29%[10 µM]	?	-7	23%
S=C(NNc1ccc2ccccc2c1)NC1CCCCC1	2.8µM*	2.8µM*	?	-89*	4.6µM*
CC[C@H](C)[C@H](NC(=O)[C@H](C)NC(=O)CNC(=O)[C@H](CCCCN)NC(=O)[C@H](CC(N)=O)NC(=O)[C@H](CO)NC(=O)CN)C(=O)N[C@H](C(=O)NCC(=O)N[C@@H](CC(C)C)C(=O)N[C@@H](CCSC)C(=O)O)[C@@H](C)CC	-3%	-6%	nt	nt	nt
Cc1cc(-n2c(C)cc(C(=O)CSc3[nH]c(=O)cc(C(F)(F)F)c3C#N)c2C)no1	nt	nt	3.3µM*	13	?
NC(=O)NC(Cc1ccccc1)C(=O)NNC(=O)COc1ccccc1Cl (stereo not given)	nt	nt	-15%	22	9%
Oc1c(I)cc(Cl)c2cccnc12	1µM*!	0.4µM*	?	20	?
CN1CCC(N2CCN(C3CN(Cc4ccccc4)S(=O)(=O)C3)CC2)CC1 (stereo not given)	nt	nt	nt	13	nt
O=C(CN1CCN(Cc2ccc(Cl)cc2)C1=O)NCCCN1CCN(c2ccc(F)cc2)CC1	?	?	?	-70*	?
CCCCCCCCCCCCCCCCn1cc[n+](CC(C)=O)c1	-6%[10 µM]	?	-35%	22	15µM*
N/C(=N\NC(=O)c1cccs1)c1cc2ccccc2oc1=O	7.1µM*	7.1µM*	-1%	1	2%
CCn1cnc2scc(-c3ccccc3)c2c1=O	25%	?	-13%	-9	-2%
CN(C)Cc1c(O)ccc2occ(C(=O)c3ccccc3)c12	-6%	2%	-3%	3	-2%
O=C(/C=C/c1ccccc1Cl)c1ccc[nH]1	28%	-34%	4.6µM*	?	?
COc1ccc(-c2cc3ncnc(Cl)c3s2)cc1	-12%	-28%	7%	13	?
Clc1ccc(-c2nc3c4ccccc4ccn3c2Cc2ccsc2)cc1	nt	nt	nt	24	nt
COC(=O)c1ccc(OC(=O)c2ccncc2)cc1O	0%	10%	?	4	0%
O=C(CC1(O)C(=O)N(Cc2ccccc2Cl)c2ccccc21)c1ccco1 (stereo not given)	3%	17%	18µM*	35	?
COc1cccc(OC)c1C(=O)OCC(=O)NCCNC(=O)COC(=O)c1c(OC)cccc1OC	nt	nt	nt	-5	nt
C=CCn1c(=S)[nH]c2ccc(Br)cc2c1=O	3.2µM*	2.8µM*	0%	12	1%
COc1cccc(C(=O)N2c3ccccc3Sc3ccccc32)c1	-5%	14%	?	-11	?
COc1ccc(NC(=O)c2ccc(C(=O)Nc3ccc(OC)cc3OC)cc2)c(OC)c1	-7%	-3%	5.2µM*	18	-7%
Cc1ccc(S(=O)(=O)Nc2cccc3ncccc23)s1	0.56µM*	0.28µM*	?	-112*	4.6µM*
SMILES	Gal4-VP16 FLuc	RORg inh	SW480 rereplic	IL-1B inflam inh	MCF10A rereplic
COc1ccc(C2NC(=O)NC(c3ccccc3)=C2c2nc3ccccc3s2)cc1 (stereo not given)	-7%	1%	?	?	6%
CCOc1ccc(N=Cc2ccc(N(C)C)cc2)c(O)c1	nt	nt	nt	18	nt
CCOC(=O)c1sc(NC(=O)CCc2ccccc2)nc1C	1%	-17%	5.8µM*	-9	20%
COc1cc2c(cc1OC)-c1cc(OCc3ccccc3Cl)nc(=O)n1CC2	-4%	-1%	-3%	-26	16%
Cc1ccccc1Cn1c2ccccc2c2cnn(CC(=O)NCCCN3CCOCC3)c(=O)c21	-7%	6%	-17%	-72*	-1%
O=S(=O)([N-]c1nc2ccccc2nc1-[n+]1ccccc1)c1ccc(F)cc1	0%	35%	0%	3	0%
CCOc1cc(C)c(-c2onc(C(F)(F)F)c2-c2csc(C)n2)c(O)c1	11µM*	12%	8%	-55*	?
CCC1CCCCN1C(=S)NC(=O)c1ccc(F)c(S(=O)(=O)N2CCOCC2)c1 (stereo not given)	1.6µM*	0.56µM*	3%	32	4%
COc1ccc(/C=N/OCC(=O)OCC(=O)N(C)c2ccccc2)cc1	nt	nt	-3%	9	-1%
COc1cc(/C=C/C(=O)c2ccc3c(c2)OCO3)cc(Cl)c1O	-3%	-18%	?	?	9.2µM*
CC(C)(C)N(Cc1ccccc1)C(=O)CN1C(=O)c2ccccc2S1(=O)=O	nt	nt	-2%	2	4%
CC(C)C[C@H]1CNC(=O)C(=O)N1CC1CCN(CCC(C)(C)C)CC1	nt	nt	-27%	141	4%
S=C(Nc1ccc(Oc2ccccc2)cc1)NC1CCCCC1	-4%[0.365 µM]	2.2µM*	5%	-15	?
CCOC(=O)c1nnn(-c2nonc2N)c1-c1ccc(Br)cc1	-14%	-9%	-3%	7	0.65µM*
OC(CNCCC(c1ccccc1)c1ccccc1)COc1ccccc1 (stereo not given)	-29%	?	1%	-105*	?
